The structures appear in SMILES notation.

One test addresses T1, Tyrosyl-tRNA synthetase, putative (Trypanosoma cruzi (strain CL Brener)) (UniProt Q4DSP6).
T1 sequence (whole entry): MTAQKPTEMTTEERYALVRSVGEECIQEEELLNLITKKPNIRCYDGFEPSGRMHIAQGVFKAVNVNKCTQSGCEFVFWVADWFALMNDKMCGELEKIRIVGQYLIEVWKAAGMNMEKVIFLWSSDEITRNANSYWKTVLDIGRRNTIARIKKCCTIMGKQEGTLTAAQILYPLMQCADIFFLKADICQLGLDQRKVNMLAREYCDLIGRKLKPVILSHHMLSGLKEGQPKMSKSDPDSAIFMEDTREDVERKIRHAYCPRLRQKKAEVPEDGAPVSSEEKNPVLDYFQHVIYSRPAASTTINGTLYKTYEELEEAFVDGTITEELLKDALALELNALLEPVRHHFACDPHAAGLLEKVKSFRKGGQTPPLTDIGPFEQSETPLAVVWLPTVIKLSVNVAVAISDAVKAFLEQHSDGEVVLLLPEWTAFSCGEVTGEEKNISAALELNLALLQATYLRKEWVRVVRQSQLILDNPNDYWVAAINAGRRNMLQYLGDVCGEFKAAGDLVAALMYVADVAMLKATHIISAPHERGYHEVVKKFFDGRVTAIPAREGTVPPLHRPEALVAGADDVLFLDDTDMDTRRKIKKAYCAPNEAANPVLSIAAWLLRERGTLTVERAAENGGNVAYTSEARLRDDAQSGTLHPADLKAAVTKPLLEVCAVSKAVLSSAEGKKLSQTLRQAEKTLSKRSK
Briefly: Trypanosoma cruzi tyrosyl tRNA synthetase (TcYRS) _High Tyrosine SOP. Type of test: functional. The arrangement: scale not given: in the data most compounds retested in dose-response had high values. Conditions: 30 µM.
`CN(CCO)Cc1nnc(C2CCN(C(=O)c3cccnc3)CC2)n1C`: the Percent Effect worked out at 6.01%.
On to `CN(C)C(=O)NC1COC2(CCN(C(=O)Nc3ccccc3)CC2)C1` (stereo not drawn), for which the Percent Effect was -1.06%.
For `Cc1cc(C)c(CNC(=O)NCC(O)COc2ccccc2)c(=O)[nH]1` (stereo not drawn), the Percent Effect amounted to 1.48%.
With `CCc1cnc2c(c1NCc1ccncc1)c(=O)n(C)c(=O)n2C`, the Percent Effect turned out to be 6.45%.
On the same count and under the same terms, the same measure for `c1cc(C2CCCN2Cc2nnnn2C2CC2)cs1` (stereo not drawn): 6.32%; for `O=C(CC1CC1)N1CCn2cc(Cn3cncn3)nc2C1`: 3.17%; for `CN1CCN(Cc2cn3c(n2)CN(C(=O)N2CCOCC2)CC3)CC1`: 4.3%.
For the compound `CC(C)c1nc(C(=O)N2CCCC(n3cncn3)C2)c[nH]1` (stereo not drawn), the Percent Effect stood at 4.17%.
Same read-out and setting: the same measure for `CC(C)Cc1cc(C(=O)NCc2nnc[nH]2)[nH]n1`: 1.06%; for `Cn1c(C(F)(F)F)nn(CCNC(=O)CSCc2ccccc2)c1=O`: 4.3%; for `O=C(NCCn1ccc(-c2ccncc2)n1)c1ccncc1`: 2.15%.
Still for that read-out and setting: for `CCn1cc(N)c(C(=O)NCc2cnn(C)c2)n1` the value was 6.45%.
`COc1c(CNCc2ccnc(N3CCCC3)c2)c(C)nn1C`: the Percent Effect is 7.29%.
Same read-out and setting: the same measure for `COCCn1cc(C(=O)N2CCCC2c2cc(C)no2)ccc1=O` (stereo not drawn): 7.94%; for `CC(C)C(=O)NCCCn1ncc2c(Cl)cccc21`: 5.38%; for `Cc1c[nH]c(CN(C)C(=O)c2cccc(CCC(C)(C)O)c2)n1`: 3.83%.
Consider `CC(O)CC(C)(C)CNC(=O)NCc1cccc(-n2ccnc2)c1` (stereo not drawn), for which the Percent Effect is -1.07%.
For `CN(C)C(C)(C)CNC(=O)C(C)(C)c1ccccc1F`, the Percent Effect was 4.21%.
On the same count and under the same terms, the same measure for `Cc1cnn(CC2CCCN2C(=O)c2cc3ccccc3[nH]2)c1` (stereo not drawn): 3.81%; for `Cc1ccc(C(=O)N2CCN(S(C)(=O)=O)CC2)cc1N1CCNC1=O`: 6.01%.
Consider `CC(=O)c1ccccc1C(=O)NCC1(CO)CC1`, for which the Percent Effect was found to be 4.76%.
As for `Cn1nc(CNC(=O)C2COc3ccccc3O2)cc1C1CC1` (stereo not drawn), the Percent Effect was found to be 0%.
The same measure, in the same setting: the same measure for `CN(CCCc1cnn(C)c1)C(=O)C1CCOC1` (stereo not drawn): 3.23%; for `CC(NC(=O)NCC1(c2ccccc2)CCC1)c1nncn1C` (stereo not drawn): 5.42%.
Still for that read-out and setting: for `CN(C)Cc1cc(=O)n2c(n1)CN(C(=O)Cc1ccsc1)CCC2` the value was 1.07%; for `COCCCNC(=O)CN(C)C(=O)c1cc(C)sc1C`, 5.94%.
`Cn1c(CN2CCCC2)nnc1C1CCCN(C(=O)C2CCOCC2)C1` (stereo not drawn): the Percent Effect was determined as 4.76%.
Consider `COc1ccc(NC(C)=O)c(N2CCN(C(C)=O)CC2)n1`, for which the Percent Effect worked out at 7.92%.
Still for that read-out and setting: the same measure for `CC(=O)NCCc1cc(N2CCN(C(C)=O)CC2)nc(C2CC2)n1`: 2.15%.
Same read-out and setting: the same measure for `NC(=O)CC1CCN(C(=O)CCOc2ccc(Cl)cc2)CC1`: 6.37%.
For `CCn1ccnc1CN1CCCC(CO)(Cc2cccc(Cl)c2)C1` (stereo not drawn), the Percent Effect worked out at 2.15%.
Still for that read-out and setting: the same measure for `COc1cccc(C(=O)NS(=O)(=O)c2cccc(C#N)c2)c1OC`: 1.98%; for `Cc1csc(N2CCN(CCc3ccccn3)CC2C)n1` (stereo not drawn): 4.3%; for `Cn1nnc2c1CCN(Cc1ccccc1)C2COCC1CC1` (stereo not drawn): 14.9%.
On the same count and under the same terms, for `c1ccc(-c2noc3c2CN(CC2CC2)CC3)cc1` the value was 4.3%; for `CC(C)(C)c1n[nH]c(C2CN(C(=O)c3csnn3)CCO2)n1` (stereo not drawn), 6.38%.
On the same count and under the same terms, the same measure for `O=C(NC[C@H]1OC[C@@H]2CCN(Cc3ccco3)C[C@@H]21)c1ccsc1`: 6.25%; for `CS(=O)(=O)NC[C@]12COC[C@H]1CN(C(=O)c1ccoc1)C2`: 5.29%.
`Cc1nn(C)c(N(C)C)c1CNCc1ccccc1CN(C)C`: the Percent Effect was determined as 1.04%.

The target in the next test is T1, Tyrosyl-tRNA synthetase, putative (Trypanosoma cruzi (strain CL Brener)). Kind of test: Trypanosoma cruzi tyrosyl tRNA synthetase (TcYRS) SOP. Type of test: functional. On the set-up: scale not given: direction of the effect not stated beside the values. The settings on record: 30 µM.
For the compound `CN(CCO)Cc1nnc(C2CCN(C(=O)c3cccnc3)CC2)n1C`, the Percent Effect worked out at 16.1%.
Same read-out and setting: for `CN(C)C(=O)NC1COC2(CCN(C(=O)Nc3ccccc3)CC2)C1` (stereo not drawn) the value was 6.41%.
Consider `Cc1cc(C)c(CNC(=O)NCC(O)COc2ccccc2)c(=O)[nH]1` (stereo not drawn), for which the Percent Effect was -1.24%.
On the same count and under the same terms, the same measure for `CCc1cnc2c(c1NCc1ccncc1)c(=O)n(C)c(=O)n2C`: 10%; for `c1cc(C2CCCN2Cc2nnnn2C2CC2)cs1` (stereo not drawn): 10.3%; for `O=C(CC1CC1)N1CCn2cc(Cn3cncn3)nc2C1`: 11.5%.
Still for that read-out and setting: for `CN1CCN(Cc2cn3c(n2)CN(C(=O)N2CCOCC2)CC3)CC1` the value was 11.1%.
Still for that read-out and setting: the same measure for `CC(C)c1nc(C(=O)N2CCCC(n3cncn3)C2)c[nH]1` (stereo not drawn): 15.2%; for `CC(C)Cc1cc(C(=O)NCc2nnc[nH]2)[nH]n1`: -2.6%; for `Cn1c(C(F)(F)F)nn(CCNC(=O)CSCc2ccccc2)c1=O`: 15%.
`O=C(NCCn1ccc(-c2ccncc2)n1)c1ccncc1`: the Percent Effect turned out to be 2.5%.
With `CCn1cc(N)c(C(=O)NCc2cnn(C)c2)n1`, the Percent Effect is 11.1%.
Same read-out and setting: the same measure for `COc1c(CNCc2ccnc(N3CCCC3)c2)c(C)nn1C`: 15.2%; for `COCCn1cc(C(=O)N2CCCC2c2cc(C)no2)ccc1=O` (stereo not drawn): 12.2%; for `CC(C)C(=O)NCCCn1ncc2c(Cl)cccc21`: 11.1%.
Still for that read-out and setting: the same measure for `Cc1c[nH]c(CN(C)C(=O)c2cccc(CCC(C)(C)O)c2)n1`: 16.1%; for `CC(O)CC(C)(C)CNC(=O)NCc1cccc(-n2ccnc2)c1` (stereo not drawn): -1.24%; for `CN(C)C(C)(C)CNC(=O)C(C)(C)c1ccccc1F`: -2.56%.
As to `Cc1cnn(CC2CCCN2C(=O)c2cc3ccccc3[nH]2)c1` (stereo not drawn), the Percent Effect came to 11.8%.
Take `Cc1ccc(C(=O)N2CCN(S(C)(=O)=O)CC2)cc1N1CCNC1=O`: the Percent Effect stood at 11.1%.
Still for that read-out and setting: the same measure for `CC(=O)c1ccccc1C(=O)NCC1(CO)CC1`: -4.88%; for `Cn1nc(CNC(=O)C2COc3ccccc3O2)cc1C1CC1` (stereo not drawn): -6.41%.
In the case of `CN(CCCc1cnn(C)c1)C(=O)C1CCOC1` (stereo not drawn), the Percent Effect was 2.5%.
The same measure, in the same setting: the same measure for `CC(NC(=O)NCC1(c2ccccc2)CCC1)c1nncn1C` (stereo not drawn): 16.1%; for `CN(C)Cc1cc(=O)n2c(n1)CN(C(=O)Cc1ccsc1)CCC2`: 1.24%; for `COCCCNC(=O)CN(C)C(=O)c1cc(C)sc1C`: 15.8%.
On the same count and under the same terms, the same measure for `Cn1c(CN2CCCC2)nnc1C1CCCN(C(=O)C2CCOCC2)C1` (stereo not drawn): 4.88%; for `COc1ccc(NC(C)=O)c(N2CCN(C(C)=O)CC2)n1`: 8.54%; for `CC(=O)NCCc1cc(N2CCN(C(C)=O)CC2)nc(C2CC2)n1`: -1.3%.
On the same count and under the same terms, for `NC(=O)CC1CCN(C(=O)CCOc2ccc(Cl)cc2)CC1` the value was 12.2%; for `CCn1ccnc1CN1CCCC(CO)(Cc2cccc(Cl)c2)C1` (stereo not drawn), 11.1%; for `COc1cccc(C(=O)NS(=O)(=O)c2cccc(C#N)c2)c1OC`, 13.4%.
For the compound `Cc1csc(N2CCN(CCc3ccccn3)CC2C)n1` (stereo not drawn), the Percent Effect came out at 5%.
The same measure, in the same setting: the same measure for `Cn1nnc2c1CCN(Cc1ccccc1)C2COCC1CC1` (stereo not drawn): 24.4%.
With `c1ccc(-c2noc3c2CN(CC2CC2)CC3)cc1`, the Percent Effect is 10%.
On the same count and under the same terms, for `CC(C)(C)c1n[nH]c(C2CN(C(=O)c3csnn3)CCO2)n1` (stereo not drawn) the value was 15.6%; for `O=C(NC[C@H]1OC[C@@H]2CCN(Cc3ccco3)C[C@@H]21)c1ccsc1`, 8.64%.
Same read-out and setting: the same measure for `CS(=O)(=O)NC[C@]12COC[C@H]1CN(C(=O)c1ccoc1)C2`: 11.5%; for `Cc1nn(C)c(N(C)C)c1CNCc1ccccc1CN(C)C`: 2.53%.

The record behind these values is ChEMBL document CHEMBL3988442, “University of Dundee, Small-Polar-MMV Screening Library” (2021).
